# Source: PubChem BioAssay (NCI)
# This is part of a sample that, as a whole, favours compounds with a hit. Of some 83,000 tested, about 20% had one in any assay.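 The test compound was applied at a single concentration to cells in 96-well plates for 48 hours, and percent growth was recorded.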 Calls of active or inactive are those of the source. How the source made its calls: active means growth percent below 10; inactive means the rest.
# Test system: MDA-MB-468 breast
# Assay: NCI-60 one-dose screen, 48 h (100 = growth as untreated, 0 = no growth, -100 = all killed)
# Settings: 10 µM unless noted
row,SMILES,growth
1,COc1ccc(-c2cc(-c3ccc(N(C)C)cc3)nc(NC(=O)c3ccncc3)n2)cc1,75.5% (inactive)
2,COc1ccc(S(=O)(=O)NCCNc2nccc(-c3c(-c4ccccc4)nc4sccn34)n2)cc1,36.7% (inactive)
3,CCCCCCCCCCCCCCCCCCOc1ccc(CC(=O)OCC[N+]2(C)CCCCC2)cc1,92.2% (inactive)
4,N#CSCc1cc(Cl)c(CSC#N)cc1Cl,66% (inactive)
5,O=S(=O)(NCCCNc1nccc(-c2c(-c3ccc(F)c(O)c3)nc3occn23)n1)c1ccc(Cl)cc1,62.2% (inactive)
6,COc1ccc(CNc2c3ccccc3nc3ccccc23)cc1OC,-22.7% (active)
7,COc1cnc2c(c1)C(=O)c1c-2n(CCCN2CCOCC2)c(=O)c2cc(Cl)ccc12,-1.98% (active)
8,COc1ccccc1/C=C/C(=O)c1nnn(-c2ccc(F)cc2)c1C,38.2% (inactive)
9,O=S(=O)(Nc1ccc(I)cc1Cl)c1ccc(-c2cnc(C3CC3)o2)cc1,20.1% (inactive)
10,CN1CCN(CCCOc2ccc3ncnc(Nc4ccc(Oc5cccc(C(F)(F)F)c5)c(Cl)c4)c3c2)CC1,-24.2% (active)
11,COCCNCC(O)Cn1c2ccc(Cl)cc2c2cc(Cl)ccc21 (stereo not given),-43.9% (active)
12,CC(=O)Nc1cc2c3c(cccc3c1)-c1ccccc1-2,108% (inactive)
13,C=C1C(=O)O[C@H]2[C@H]1CC/C(COC(=O)CCC(=O)NCCOCCOCC(=O)Nc1ccc(OC)c(C(N)=O)c1O)=C\CC[C@@]1(C)O[C@@H]21,-17.5% (active)
14,CN1CCN(Cc2ccc(NC(=O)c3cncc(C#Cc4cnccc4C#N)c3)cc2C(F)(F)F)CC1,90.5% (inactive)
15,Cc1ccc(OCCOCCOCCOc2ccc(C)n(O)c2=S)c(=S)n1O,12.1% (inactive)
16,COc1ccc(/C=C2/C(=O)ON=C2C)cc1,103% (inactive)
17,Oc1ccc(Cl)cc1-c1cc(-c2ccc(F)cc2)n[nH]1,-0.461% (active)
18,Nc1ccc(C2=NN(c3ccccc3)C(c3ccc(Cl)cc3)C2)cc1 (stereo not given),62.6% (inactive)
19,CCCCCCCC/C=C\CCCCCCCCOc1ccccc1CC(=O)NCC[N+](C)(C)C,68.9% (inactive)
20,O=C(/C=C\c1ccc2ccccc2n1)c1cc(Cl)ccc1O,107% (inactive)

row,SMILES,growth
1,CCOC(=O)C1=C(C)N=C2SC=C(c3ccc(F)cc3)N2[C@H]1c1cn(-c2ccccc2)nc1-c1ccc(Cl)cc1,91.1% (inactive)
2,O=C(CCCCCCNC(=O)C(O)(O)C(F)(F)F)Nc1ccc(Cl)cc1,16.9% (inactive)
3,COc1cccc(-c2nn(-c3ccccc3)cc2-c2ccnc(NCCCNS(=O)(=O)c3ccccc3)c2)c1,8.98% (active)
4,Cc1cc2c3ccccc3ccc2[n+]2ccccc12,-60.6% (active)
5,COC(=O)c1c2c(c[n+]([O-])c1C)C(=O)C(NCc1ccccc1)=CC2=O,-57.7% (active)
6,COc1cc(NC(C)CN(CC(C)C)C(C)C)c2ncccc2c1 (stereo not given),-15.4% (active)
7,O=C(CSc1nccc(=O)[nH]1)Nc1ccc(-c2nc3ccccc3[nH]2)cc1,118% (inactive)
8,COc1ccc(-c2nc(N/N=C/c3cccc(Br)c3)nc(N3CCOCC3)c2C#N)cc1,73.4% (inactive)
9,Clc1ccc(/C=C/c2ccccn2)c(Cl)c1,29.3% (inactive)
10,Cc1csc(Nc2cccc(Nc3nc(C)cs3)c2)n1,47.6% (inactive)
11,CC/C(=C\c1ccc(N(C)C)cc1)c1ccncc1,-12.7% (active)
12,N#CC1=C(N2CCOCC2)NC2c3ccccc3Sc3ccccc3N2C1=N (stereo not given),99.9% (inactive)
13,COc1ccc(NC(=O)c2sc3nc(C)c(C(=O)CCc4cccc(OC)c4)cc3c2N)cc1,29.6% (inactive)
14,CC(C)=CCc1cc2c(cc1O)C1=C(C(=O)C3=C(NCCS3(=O)=O)C1=O)C(C=C(C)C)O2 (stereo not given),-20.7% (active)
15,CC(C)CNc1nc(N=[N+]=[N-])nc(NCC(C)C)n1,59.7% [100 µM] (inactive)
16,CN1COc2ccc3ccccc3c2C1,111% (inactive)
17,CC(C)(C)OC(=O)N1CCN(S(=O)(=O)/N=C2\NC(=O)NC2=C(Cl)Cl)CC1,63.7% (inactive)
18,COc1nc(N)nc2c1ncn2C1OC(CO)CC1O (stereo not given),98.5% (inactive)
19,O[C@H]1[C@H]2c3cc4c(cc3CN3CCC(=C[C@@H]1O)[C@H]23)OCO4,20.7% (inactive)
20,N#C/C=C(\c1ccc([N+](=O)[O-])cc1)n1nnc2cc(Cl)c(Cl)cc21,-47.4% (active)
